Our source for the outcome and AC50 values is PubChem BioAssay (EPA / NIEHS).

What all share (settings): mRNA level, 48 h; actives raise or lower the signal
Read-out in assay [1]: Insulin Like Growth Factor 1 (IGF1), IGF1 (gene 3479)
The assay is described as follows: LTEA_HepaRG_IGF1: Life Technologies and Expression Analysis (LTEA) Assay for Insulin Like Growth Factor 1 (IGF1) using HepaRG (AID 2283506). Put shortly: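 Endpoint: IGF1 mRNA change by qRT-PCR, housekeeping-normalized, fitted bidirectionally relative to 0.5% DMSO vehicle. Human HepaRG cells were treated 48 h in serum-free induction medium, eight half-log concentrations topping at 100 uM.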

Read-out in assay [2]: Intercellular Adhesion Molecule 1 (ICAM1), ICAM1 (gene 3383)
The assay is described as follows: LTEA_HepaRG_ICAM1: Life Technologies and Expression Analysis (LTEA) Assay for Intercellular Adhesion Molecule 1 (ICAM1) using HepaRG (AID 2283507). A digest of the protocol: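 Readout is qRT-PCR mRNA level, normalized to three housekeeping genes and fitted bidirectionally against 0.5% DMSO vehicle. Human HepaRG cultures received compound for 48 h, top concentration 100 uM with half-log dilutions.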

Read-out in assay [3]: Insulin-like growth factor-binding protein 1 (IGFBP1), IGFBP1 (gene 3484)
The assay is described as follows: LTEA_HepaRG_IGFBP1: Life Technologies and Expression Analysis (LTEA) Assay for Insulin-like growth factor-binding protein 1 (IGFBP1) using HepaRG (AID 2283508). Put shortly:
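Thawed HepaRG cells are plated for 48 h, switched to serum-free induction medium, then dosed in duplicate for another 48 h (100 uM top, half-log steps). Lysates in RLT go to qRT-PCR, and gain or loss of signal is fitted relative to vehicle.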

Read-out in assay [4]: Interleukin 6 (IL6), IL6 (gene 3569)
The assay is described as follows: LTEA_HepaRG_IL6: Life Technologies and Expression Analysis (LTEA) Assay for Interleukin 6 (IL6) using HepaRG (AID 2283509). A digest of the protocol: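 Changes in IL6 mRNA, up or down relative to 0.5% DMSO controls, were derived from concentration-response curves in human HepaRG cells treated for 48 h at up to 100 uM, with ACTB, GAPDH and POLR2A as normalizers.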

Read-out in assay [5]: Interleukin 6 Receptor (IL6R), IL6R (gene 3570)
The assay is described as follows: LTEA_HepaRG_IL6R: Life Technologies and Expression Analysis (LTEA) Assay for Interleukin 6 Receptor (IL6R) using HepaRG (AID 2283510).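 As to AC50: differentiated human HepaRG liver cells in serum-free induction medium; TaqMan qRT-PCR signal normalized to ACTB GAPDH and POLR2A housekeeping genes.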 Put shortly: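 In this HepaRG screen, test chemicals act on cells for 48 h at up to 100 uM (eight half-log points, duplicate wells). IL6R expression is quantified by qRT-PCR after normalization to ACTB, GAPDH and POLR2A, with DMSO as baseline.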

Read-out in assay [6]: Potassium channel subfamily K member 1 (KCNK1), KCNK1 (gene 3775)
The assay is described as follows: LTEA_HepaRG_KCNK1: Life Technologies and Expression Analysis (LTEA) Assay for Potassium channel subfamily K member 1 (KCNK1) using HepaRG (AID 2283511). Put shortly:
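Human HepaRG cultures receive test chemicals for 48 h in 0.5% DMSO, top concentration 100 uM with half-log dilutions. Induction or suppression of KCNK1 mRNA relative to DMSO is derived by bidirectional fitting of qRT-PCR data.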

Read-out in assay [7]: Keratin 19 (KRT19), KRT19 (gene 3880)
The assay is described as follows: LTEA_HepaRG_KRT19: Life Technologies and Expression Analysis (LTEA) Assay for Keratin 19 (KRT19) using HepaRG (AID 2283512). A digest of the protocol: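 KRT19 transcript levels, measured by Fluidigm qRT-PCR against three housekeeping genes, are fitted for gain or loss of signal relative to DMSO. Human HepaRG cells receive test chemicals (top 100 uM, half-log steps, 0.5% DMSO) for 48 hours.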

Read-out in assay [8]: Lipase C (LIPC), LIPC (gene 3990)
The assay is described as follows: LTEA_HepaRG_LIPC: Life Technologies and Expression Analysis (LTEA) Assay for Lipase C (LIPC) using HepaRG (AID 2283514). Put shortly:
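In this multiplexed gene-expression screen, human HepaRG cultures received test chemicals for 48 h across eight concentrations with 100 uM highest, in duplicate. Values reflect LIPC mRNA induction or suppression versus DMSO vehicle, from normalized qRT-PCR.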

Read-out in assay [9]: Lipoprotein lipase (LPL), LPL (gene 4023)
The assay is described as follows: LTEA_HepaRG_LPL: Life Technologies and Expression Analysis (LTEA) Assay for Lipoprotein lipase (LPL) using HepaRG (AID 2283515). Put shortly: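 Concentration-response testing used half-log steps from 100 uM in 0.5% DMSO on human HepaRG cells, 48 h, duplicate wells. Phenobarbital 1 mM served as induction control; LPL mRNA was normalized to ACTB, GAPDH, POLR2A.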

Read-out in assay [10]: MicroRNA 122 (MIR122), gene 406906
The assay is described as follows: LTEA_HepaRG_MIR122: Life Technologies and Expression Analysis (LTEA) Assay for MicroRNA 122 (MIR122) using HepaRG (AID 2283516). Also: the transcript read is the microRNA miR-122. Put shortly: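 Changes in transcript abundance, up or down relative to 0.5% DMSO vehicle, were scored after 48 h chemical treatment of HepaRG cells (maximum 100 uM). Quantification used TaqMan qRT-PCR normalized to housekeeping genes.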

Read-out in assay [11]: matrix metalloproteinase-10 (MMP10), MMP10 (gene 4319)
The assay is described as follows: LTEA_HepaRG_MMP10: Life Technologies and Expression Analysis (LTEA) Assay for matrix metalloproteinase-10 (MMP10) using HepaRG (AID 2283517). Put shortly: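 In differentiated HepaRG cultures kept in 0.5% DMSO, test chemicals act for 48 h over an eight-point range with a top dose of 100 uM. Expression is then quantified by TaqMan RT-PCR against ACTB, GAPDH and POLR2A.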

Read-out in assay [12]: MYC, MYC (gene 4609)
The assay is described as follows: LTEA_HepaRG_MYC: Life Technologies and Expression Analysis (LTEA) Assay for MYC using HepaRG (AID 2283518). Put shortly:
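HepaRG, ~100,000 cells/well, collagen I; 48 h plating; serum-free induction medium; 48 h dosing, duplicate, 100 uM top, half-log, 0.5% DMSO; total RNA → qRT-PCR MYC; gain/loss fit vs DMSO.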

Read-out in assay [13]: Paternally Expressed 10 (PEG10), PEG10 (gene 23089)
The assay is described as follows: LTEA_HepaRG_PEG10: Life Technologies and Expression Analysis (LTEA) Assay for Paternally Expressed 10 (PEG10) using HepaRG (AID 2283520).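 As to AC50: PEG10 transcript by qRT-PCR normalised to ACTB GAPDH and POLR2A.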 Put shortly: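 After 48 h exposure of differentiated HepaRG cells (0.5% DMSO vehicle, eight concentrations up to 100 uM, duplicates), PEG10 mRNA was measured by TaqMan qRT-PCR. Values were normalised to endogenous control genes and analysed bidirectionally against vehicle.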

Read-out in assay [14]: Nuclear factor NF-kappa-B p105 subunit (Homo sapiens) (UniProt P19838)
The assay is described as follows: LTEA_HepaRG_NFKB1: Life Technologies and Expression Analysis (LTEA) Assay for Nuclear Factor Kappa B Subunit 1 (NFKB1) using HepaRG (AID 2283521).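 Also: differentiated human HepaRG liver cells in serum-free induction medium; TaqMan qRT-PCR transcript normalised to ACTB GAPDH and POLR2A housekeeping genes.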 Put shortly:
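HepaRG, 48 h exposure; 8-pt half-log series from 100 uM in 0.5% DMSO; duplicates. Readout: NFKB1 mRNA by qRT-PCR (Fluidigm arrays), housekeeping-normalized. Gain/loss fit vs DMSO baseline.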

Read-out in assay [15]: Protein phosphatase 2A (PPP2R4), PTPA (gene 5524)
The assay is described as follows: LTEA_HepaRG_PPP2R4: Life Technologies and Expression Analysis (LTEA) Assay for Protein phosphatase 2A (PPP2R4) using HepaRG (AID 2283522). Put shortly: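 Using HepaRG cultures maintained in 0.5% DMSO, chemicals are tested 48 h at up to 100 uM in duplicate. Induction or suppression of PPP2R4 mRNA, measured by qRT-PCR, is fitted bidirectionally against the vehicle baseline.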

Read-out in assay [16]: Phosphatase and tensin (PTEN), PTEN (gene 5728)
The assay is described as follows: LTEA_HepaRG_PTEN: Life Technologies and Expression Analysis (LTEA) Assay for Phosphatase and tensin (PTEN) using HepaRG (AID 2283523). A digest of the protocol: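 Expression of PTEN is quantified in the human liver line HepaRG following two days of dosing (top concentration 100 uM, half-log dilutions, 0.5% DMSO). Values derive from bidirectional curve fitting relative to DMSO controls.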

Read-out in assay [17]: solute carrier (SLC22A1), SLC22A1 (gene 6580)
The assay is described as follows: LTEA_HepaRG_SLC22A1: Life Technologies and Expression Analysis (LTEA) Assay for solute carrier (SLC22A1) using HepaRG (AID 2283524).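 As to AC50: differentiated human HepaRG liver cells in serum-free induction medium; TaqMan qRT-PCR normalized to ACTB GAPDH and POLR2A housekeeping genes.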 Put shortly: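 Transcript induction or suppression of SLC22A1 in human HepaRG cultures is scored after 48 h chemical treatment, with DMSO (0.5%) as baseline for bidirectional fitting. Concentrations span eight half-log points topping at 100 uM.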

Read-out in assay [18]: Pyruvate Dehydrogenase Kinase 4 (PDK4), PDK4 (gene 5166)
The assay is described as follows: LTEA_HepaRG_PDK4: Life Technologies and Expression Analysis (LTEA) Assay for Pyruvate Dehydrogenase Kinase 4 (PDK4) using HepaRG (AID 2283525). Put shortly: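 Eight-point, half-log concentration series (max 100 uM, 0.5% DMSO) applied to differentiated HepaRG cells for 48 h in duplicate. Endpoint: PDK4 mRNA induction or repression by qRT-PCR against DMSO baseline.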

Read-out in assay [19]: JUN Transcription Factor, JUN (gene 3725)
The assay is described as follows: LTEA_HepaRG_JUN: Life Technologies and Expression Analysis (LTEA) Assay for JUN Transcription Factor using HepaRG (AID 2283513). A digest of the protocol:
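Gene-expression endpoint: JUN mRNA (qRT-PCR, normalized to three reference genes) in HepaRG cultures treated 48 h with chemicals, duplicate wells, 100 uM maximum with half-log dilutions; bidirectional fitting relative to 0.5% DMSO.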

Activity calls are given as the source filed them. The calls were made as follows: active = hit-call score of the fitted dose curve at least 0.9, where 1 is the maximum; inactive = score below 0.9.

Chain of Nuclear factor NF-kappa-B p105 subunit (Homo sapiens) (P19838 whole entry, looked up): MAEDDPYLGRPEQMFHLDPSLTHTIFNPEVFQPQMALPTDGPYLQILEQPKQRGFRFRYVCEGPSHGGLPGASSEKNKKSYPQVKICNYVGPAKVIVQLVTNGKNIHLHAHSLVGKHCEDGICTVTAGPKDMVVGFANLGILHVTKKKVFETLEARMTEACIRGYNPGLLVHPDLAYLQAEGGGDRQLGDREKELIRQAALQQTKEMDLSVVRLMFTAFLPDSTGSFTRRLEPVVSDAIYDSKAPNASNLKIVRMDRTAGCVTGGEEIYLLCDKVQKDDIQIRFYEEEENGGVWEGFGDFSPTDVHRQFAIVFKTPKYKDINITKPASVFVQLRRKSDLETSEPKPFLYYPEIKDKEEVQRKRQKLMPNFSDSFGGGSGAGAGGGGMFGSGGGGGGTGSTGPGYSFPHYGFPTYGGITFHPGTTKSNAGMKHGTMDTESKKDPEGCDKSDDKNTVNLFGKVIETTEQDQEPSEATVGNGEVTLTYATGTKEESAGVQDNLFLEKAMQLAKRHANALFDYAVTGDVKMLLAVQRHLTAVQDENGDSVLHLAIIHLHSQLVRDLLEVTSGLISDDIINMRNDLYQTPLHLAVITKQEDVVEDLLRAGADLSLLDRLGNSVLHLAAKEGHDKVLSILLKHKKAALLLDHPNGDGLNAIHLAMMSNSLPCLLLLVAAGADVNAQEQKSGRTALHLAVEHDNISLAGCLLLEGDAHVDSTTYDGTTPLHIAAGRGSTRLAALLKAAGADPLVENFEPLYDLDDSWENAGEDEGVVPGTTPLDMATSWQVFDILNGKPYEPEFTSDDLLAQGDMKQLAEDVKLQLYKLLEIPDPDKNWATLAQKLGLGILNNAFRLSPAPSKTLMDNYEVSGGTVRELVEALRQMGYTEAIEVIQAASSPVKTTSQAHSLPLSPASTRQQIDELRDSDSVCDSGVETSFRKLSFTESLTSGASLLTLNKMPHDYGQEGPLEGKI

As for `O=C1CCCCCN1`, the compound was called inactive in assay [1], in assay [2], in assay [3], in assay [4], in assay [5] and in [6]. Besides, the compound was called inactive in assay [7], in assay [8], in [9], in [10], in assay [11] and in [12]. The compound was called inactive in assay [13], in assay [14], in [15], in [16], in assay [17] and in [18].
One may read the AC50 as the concentration giving half of the maximal activity seen. As to `Cc1[nH]cnc1C[C@H]1CCc2c(C)c3ccccc3n2C1=O`, the half-maximal activity concentration (AC50) in assay [1] was 17.8 µM (active); in assay [2] it was 35.9 µM (active); in [3] it was 37.2 µM (active); in assay [4], 84 µM (active); in assay [5] it was 79.3 µM (active); in assay [6], 58.7 µM (active). Besides, the AC50 in assay [7] is 11.5 µM (active); in assay [8], 27.7 µM (active); in assay [9] it was 79 µM (active); in assay [10], 14.1 µM (active); in assay [11], 70.1 µM (active); in assay [12], 31.4 µM (active). The concentration at half-maximal activity (AC50) in assay [13] is 20.8 µM (active); in [15], 73.1 µM (active); in assay [16], 79.3 µM (active); in assay [17], 29 µM (active); in assay [18] it was 68.3 µM (active).
Consider `CCCCCCCCCCCCCCCO`, for which the compound was classed as inactive in [1], in [2], in [3], in assay [4], in assay [5] and in assay [6]. Also, the result in assay [7], in assay [19], in assay [8], in assay [9], in assay [10] and in [11] was inactive. The call in [12], in assay [13], in [14], in assay [15], in assay [16] and in assay [17] was inactive.
Take `CC(C)=CCCC(C)=CC=O`: the outcome in assay [1], in assay [2], in assay [3], in assay [4], in assay [5] and in assay [6] was inactive. Also, the outcome in assay [7], in assay [19], in assay [8], in assay [9], in assay [10] and in [11] was inactive. For the same compound, the compound was classed as inactive in [12], in assay [13], in assay [15], in [16], in [17] and in [18].
